Laboratory results published in PubChem BioAssay (Tox21).
Records with an inconclusive call do not appear. Calls of active or inactive are those of the source. Unless noted, calls follow the shape of the dose curve; as a rule, active = well fitted cell-killing curve with a large enough effect in the repeat runs; inconclusive = weak or mixed curves; inactive = no such curve, though single readings can be large or run the other way.

System: not listed separately
Experiment: qHTS assay to identify small molecule antagonists of the peroxisome proliferator-activated receptor delta (PPARd) signaling pathway - cell viability counter screen (AID 743213); also: nearly all actives have a fitted effect of over 50% in size
Settings: PPARd-bla HEK293H viability, CellTiter-Glo luminescence, 17 h; series mostly up to 62 µM
Summary of the method: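 Viability counter-screen, qHTS format: PPARd-bla HEK293H, L165041 300 nM final, 17 h compound exposure at 37 C, CellTiter-Glo luminescence after 30 min RT.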

Question: With `ClCCCN1CCN(c2cccc(Cl)c2)CC1` as the molecule, how does the outcome read?
Answer: inactive

Question: With `C[C@]12CC[C@H]3[C@@H](CC=C4C[C@@H](O)CC[C@@]43C)[C@@H]1CC[C@@H]2O` as the molecule, how does the outcome read?
Answer: inactive

Question: Which outcome does the source give for `CC(C)[N+](=O)[O-]` here?
Answer: inactive

Question: For `OC(c1ccccc1)(c1ccccc1)C1CCNCC1`, which outcome is on record?
Answer: inactive

Question: For `CC(Cl)(Cl)[N+](=O)[O-]`, which outcome is on record?
Answer: inactive

Question: Which outcome does the source give for `C=C(C)CN(CC)c1c([N+](=O)[O-])cc(C(F)(F)F)cc1[N+](=O)[O-]` here?
Answer: inactive

Question: With `CN1CCN(C(=O)O[C@H]2c3nccnc3C(=O)N2c2ccc(Cl)cn2)CC1` as the molecule, how does the outcome read?
Answer: inactive

Question: Which outcome does the source give for `NC(=S)C(N)=S` here?
Answer: inactive

Question: Which outcome does the source give for `Cc1ncc2n1-c1ccc(Cl)cc1C(c1ccccc1F)=NC2` here?
Answer: inactive

Question: Which outcome does the source give for `O=C1c2ccccc2C(=O)c2ccccc21` here?
Answer: inactive

Question: For `Cc1ncc(CNC(=O)N(CCCl)N=O)c(N)n1`, which outcome is on record?
Answer: inactive

Question: With `C[N+](C)=CCl` as the molecule, how does the outcome read?
Answer: inactive

Question: For `CNC(=O)Oc1ccccc1C1OCCO1`, which outcome is on record?
Answer: inactive

Question: With `O=[N+]([O-])c1cccc2cccnc12` as the molecule, how does the outcome read?
Answer: inactive

Question: For `OCCBr`, which outcome is on record?
Answer: inactive

Question: With `CC(N)=S` as the molecule, how does the outcome read?
Answer: inactive

Question: Which outcome does the source give for `O=[N+]([O-])c1ccc2c3c(cccc13)CC2` here?
Answer: inactive

Question: Which outcome does the source give for `CCOP(=O)(OCC)OP(=O)(OCC)OCC` here?
Answer: inactive

Question: For `CCC(=O)C(CCN(C)C)(c1ccccc1)c1ccccc1`, which outcome is on record?
Answer: inactive

Question: Which outcome does the source give for `CC1(C(=O)Nc2ccc(O)c(Cl)c2Cl)CCCCC1` here?
Answer: inactive

Question: For `CC1CCC(=O)O1` (centres undefined), which outcome is on record?
Answer: inactive

Question: Which outcome does the source give for `CS(=O)(=O)c1cc(C(F)(F)F)ccc1C(=O)c1cnoc1C1CC1` here?
Answer: inactive

Question: For `COc1cc2c(cc1OC)[C@@]13CCN4CC5=CCO[C@H]6CC(=O)N2[C@H]1[C@H]6[C@H]5C[C@H]43`, which outcome is on record?
Answer: inactive

Question: Which outcome does the source give for `CNC(=O)Oc1ccc(N(C)C)c(C)c1` here?
Answer: inactive

Question: With `NC(=O)O` as the molecule, how does the outcome read?
Answer: inactive

Target: Peroxisome proliferator-activated receptor delta (Homo sapiens) (UniProt Q03181)
Experiment: qHTS assay to identify small molecule antagonists of the peroxisome proliferator-activated receptor delta (PPARd) signaling pathway (AID 743215; active = well fitted inhibition curve with a large enough effect in the signal ratio in the repeat runs, not every such curve was filed as active; the % refers to the signal ratio;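 also: cells stimulated with agonist L165041 at 300 nM final during compound exposure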)
Settings: HEK293H PPARd-UAS-bla, beta-lactamase FRET ratio, antagonist, 17 h; series mostly up to 62 µM
Summary of the method: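 Fluorescence from cleaved LiveBLAzer B/G FRET substrate (2 h, room temperature) reports PPARd-driven beta-lactamase in HEK293H UAS-bla cells. Cells had been treated 17 h at 37 C with compound plus 300 nM final L165041.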

Sequence of Peroxisome proliferator-activated receptor delta (Homo sapiens) (Q03181 whole entry, looked up): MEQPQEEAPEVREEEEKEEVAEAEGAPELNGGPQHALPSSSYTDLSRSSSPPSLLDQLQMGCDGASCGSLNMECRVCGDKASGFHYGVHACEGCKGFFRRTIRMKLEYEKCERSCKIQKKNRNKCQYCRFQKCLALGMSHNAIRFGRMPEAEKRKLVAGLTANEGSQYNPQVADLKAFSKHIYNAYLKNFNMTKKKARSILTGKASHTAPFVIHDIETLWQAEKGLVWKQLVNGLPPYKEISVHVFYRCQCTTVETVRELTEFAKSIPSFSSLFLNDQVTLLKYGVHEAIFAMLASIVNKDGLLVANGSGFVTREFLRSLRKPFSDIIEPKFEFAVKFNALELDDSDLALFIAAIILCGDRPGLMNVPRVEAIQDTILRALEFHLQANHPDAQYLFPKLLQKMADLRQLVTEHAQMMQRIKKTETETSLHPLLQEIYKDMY

Question: With `CCCCC(=O)Cl` as the molecule, how does the outcome read?
Answer: inactive

Question: For `CCCCCCI`, which outcome is on record?
Answer: inactive

Question: With `C=C(C)CN(CC)c1c([N+](=O)[O-])cc(C(F)(F)F)cc1[N+](=O)[O-]` as the molecule, how does the outcome read?
Answer: inactive

Question: Which outcome does the source give for `NC(=S)C(N)=S` here?
Answer: inactive

Question: For `COc1cccc(C(=O)NN(C(=O)c2cc(C)cc(C)c2)C(C)(C)C)c1C`, which outcome is on record?
Answer: inactive

Question: For `O=C1c2ccccc2C(=O)c2ccccc21`, which outcome is on record?
Answer: inactive

Question: With `COc1cc(OC)nc(Oc2cccc(Oc3nc(OC)cc(OC)n3)c2C(=O)O)n1` as the molecule, how does the outcome read?
Answer: inactive

Question: Which outcome does the source give for `CNC(=O)Oc1ccccc1C1OCCO1` here?
Answer: inactive

Question: With `O=[N+]([O-])c1cccc2cccnc12` as the molecule, how does the outcome read?
Answer: inactive

Question: With `Cc1cc(C)nc(Nc2ccccc2)n1` as the molecule, how does the outcome read?
Answer: inactive

Question: For `CC(N)=S`, which outcome is on record?
Answer: inactive

Question: Which outcome does the source give for `O=[N+]([O-])c1ccc2c3c(cccc13)CC2` here?
Answer: inactive

Question: With `CCOP(=O)(OCC)OP(=O)(OCC)OCC` as the molecule, how does the outcome read?
Answer: inactive

Question: With `CCC(=O)C(CCN(C)C)(c1ccccc1)c1ccccc1` as the molecule, how does the outcome read?
Answer: inactive

Question: With `C[C@@H]1CN(C2CCC(C#N)(c3ccc(F)cc3)CC2)CC[C@]1(C(=O)O)c1ccccc1` (some centres undefined) as the molecule, how does the outcome read?
Answer: inactive

Question: For `N#CC(CCc1ccc(Cl)cc1)(Cn1cncn1)c1ccccc1` (centres undefined), which outcome is on record?
Answer: inactive

Question: Which outcome does the source give for `CC1(C(=O)Nc2ccc(O)c(Cl)c2Cl)CCCCC1` here?
Answer: inactive

Question: For `CS(=O)(=O)c1cc(C(F)(F)F)ccc1C(=O)c1cnoc1C1CC1`, which outcome is on record?
Answer: inactive

Question: With `NC(=O)O` as the molecule, how does the outcome read?
Answer: inactive
